The list is not random: actives were taken first. Their share in the collection is about 3.6%.
Peg3 prom inh – inhibitors of Peg3 promoter; HeLa PEG-Prom luciferase reporter, luminescence, overnight; 360,000 compounds, 1.7% hits; inhibition, % at 20 µM;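 active = inhibition of at least 50% at 20 µM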
KKLEB tox – counter-screen for CF NF-kB inhibitors: cytotoxicity | 360,000 compounds, 0.36% hits | activity change (cytotoxicity), % at 5 µM | KKLEB CF airway cells viability, ATPlite luminescence, overnight; active compounds read low; cells stimulated with P. aeruginosa culture filtrate;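 active = corrected activity change at or below -50% at 5 µM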
HSP90 inh – HSP90 refolding inhibition in rabbit reticulocyte lysate; luciferase refolding luminescence, 3 h; inhibition, % at 5.6 µM; 290,000 compounds, 0.91% hits;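 active = inhibition above the screen-wide mean plus 3 SD, computed separately per campaign, cut at about 16% in these data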;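 note: 0% = DMSO wells and 100% = 60 µM geldanamycin wells; inhibitors lower the luminescence because luciferase stays unfolded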
CF NFkB block – blocks PAF-induced NF-kB reporter in cystic fibrosis cells | AID 588850 | 360,000 compounds, 0.86% hits | inhibition, % at 5 µM | KKLEB NF-kB-GFP reporter, GFP fluorescence overnight;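 active = at least 50% inhibition at 5 µM, scaled per plate between neutral and stimulator controls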;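 note: PAF is a Pseudomonas aeruginosa culture filtrate used as stimulus; plate controls were PAF-stimulated DMSO wells for no effect and unstimulated DMSO wells for full effect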
LGR2 antag – blocks bursicon-induced cAMP signaling via Drosophila LGR2; 380,000 compounds, 0.35% hits; HEK293 LGR2, CRE-luciferase, bursicon-stimulated, 4 h; AID 720647; inhibition, % at 9.99 µM;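 active = drop in luminescence signal, shown as inhibition above about 50% in the replicate tests, limit read from the data, passing the limit was not always enough; inconclusive = probably only some replicates passing the limit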;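 note: agonist challenge used bursicon conditioned medium at about half maximal strength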
Mdm2-MdmX inh – disrupts the human Mdm2-MdmX interaction; 330,000 compounds, 3% hits; SaOS-2 split-luciferase Mdm2/MdmX complementation, luminescence; inhibition, % at 8 µM;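 active = inhibition of at least 50% at 8 µM in the primary screen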
Numbers without * were called inactive; ? = inconclusive; / = no result shown; ! = not active in a repeat.

SMILES	Peg3 prom inh	KKLEB tox	HSP90 inh	CF NFkB block	LGR2 antag	Mdm2-MdmX inh
C[C@@H](C(=O)NC1CCN(Cc2ccccc2)CC1)N1C(=O)N2CCc3c([nH]c4ccccc34)[C@@]2(C)C1=O	-11	-8	-3	-2	29	11
O=C(CNC(=S)N(Cc1ccccc1)Cc1ccccc1F)NCc1ccc(Cl)cc1	52*	3	1	16	12	/
O=C(C[C@H]1CC[C@H]2[C@@H](COC[C@@H](O)CN2Cc2cccc(Cl)c2)O1)N1CCCCC1	/	/	/	/	11	/
COc1ccc(CCNC(=O)c2ccc(-c3cccc([N+](=O)[O-])c3)o2)cc1OC	15	-14	-2	-21	36	31
CCOC(=O)c1[nH]c(C)c(C(=O)OCC(=O)N2CCc3ccccc32)c1C	5	-8	-3	4	1	-1
CCCCC(=O)N(C)c1c(C)nc2ccc(C(=O)N3CCCCC3)cn12	9	-4	/	2	100*	/
COC(=O)CSC1=C(C#N)C(=O)NC(c2ccccc2)S1 (configuration not stated)	84*	5	2	-34	/	21
O=C1c2ccccc2-c2nnc(-c3ccc(F)cc3)cc21	-11	-16	-2	-10	51*	-78
COCC#Cc1cnc2c(c1)C(=O)N([C@H](C)CO)C[C@@H](C)[C@@H](CN(C)C(=O)Nc1cc(F)ccc1F)O2	/	/	/	/	-29	/
CSC1SCC2C(=O)N(C)C(C(C)C)C(=O)OCC(NC(=O)c3cnc4ccccc4n3)C(=O)NC(C)C(=O)N(C)C1C(=O)N(C)C(C(C)C)C(=O)OCC(NC(=O)c1cnc3ccccc3n1)C(=O)NC(C)C(=O)N2C (configuration not stated)	99*	-37	/	96*	99*	/
Cc1cccc(C(=O)N[C@H](C(=O)Nc2nc(C)cs2)C(C)C)c1	-16	0	2	1	2	-12
Cc1ccc(-c2nc3ncccc3o2)cc1NC(=O)c1ccc([N+](=O)[O-])o1	57*	1	2	11	/	44
O=C(NC(c1ccc(Cl)cc1)c1cccnc1)C1CCN(CCOc2ccc(Cl)cc2Cl)CC1 (configuration not stated)	63*	-12	/	16	-14	/
CC(=O)Nc1cccc(NC(=O)CSc2ncc(C(=O)Nc3ccccc3)c(=O)n2C)c1	105*	3	/	26	0	12
COc1ccc([C@@]23Oc4cc(OC)cc(OC)c4[C@]2(O)[C@H](O)[C@H](C(=O)N(C)C)[C@H]3c2ccccc2)cc1	97*	2	/	60*	99*	/
CCC(=O)N(C)C[C@H]1Oc2ncc(-c3ccc(C(=O)N(C)C)cc3)cc2C(=O)N([C@H](C)CO)C[C@@H]1C	/	/	/	/	0	/
CCCCCCCCCCCCCCCC[n+]1ccccc1	97*	-50*!	/	62*	61*!	/
CCN1CCN(Cc2ccc(NC(=O)c3cc(NC(=O)c4nccnc4N)cc(OC)c3)cc2C(F)(F)F)CC1	1	-16	/	42	34	37
CNC[C@H]1OCCCC[C@H](C)Oc2ccc(NS(=O)(=O)c3cccs3)cc2C(=O)N([C@@H](C)CO)C[C@H]1C	/	/	/	/	-3	/
Cc1cc(C)c2nc(N(CCCN(C)C)C(=O)C3=COCCO3)sc2c1	25	-13	/	28	2	42
O=[N+]([O-])c1ccc(O)c2ncccc12	41	4	3	-18	101*	46
COc1ccc2[nH]c(C(=O)N/N=C/c3ccccc3OC)cc2c1	22	-6	-4	1	-17	7
CCc1nnc2n1N=C(c1ccc(-c3cc(Cl)ccc3Cl)o1)CS2	63*	-26	2	-13	/	49
O=C(C[C@H]1CC[C@H](NC(=O)CN2CCOCC2)[C@@H](CO)O1)NCCc1ccncc1	/	/	/	/	0	/
CCCNC(=O)N1C[C@H](C)[C@H](OC)CN(C)C(=O)c2cc(NS(=O)(=O)CC(F)(F)F)ccc2OC[C@H]1C	/	/	/	/	-1	/
SMILES	Peg3 prom inh	KKLEB tox	HSP90 inh	CF NFkB block	LGR2 antag	Mdm2-MdmX inh
COc1ccc(CC(N)c2csc(Nc3cc(Oc4ccccc4)ncn3)n2)cc1 (configuration not stated)	36	-7	/	-9	21	/
C=CCn1c(=O)/c(=C/c2cc(OC)c(OC)c(OC)c2)s/c1=C(/C#N)c1nc2ccccc2n1C	30	-50*	1	5	/	47
COc1cc2ccccc2ccc1=NO	-30	-12	/	79*	17	/
COc1cc(CNC2CCCC2)cc(Cl)c1OCc1ccc(F)cc1	5	-6	2	3	/	48
C[C@@H]1CCCCO[C@H](CN(C)CC2CCCCC2)[C@H](C)CN([C@@H](C)CO)C(=O)c2cc(NS(=O)(=O)c3cccs3)ccc2O1	/	/	/	/	1	/
COc1cccc(NC(=O)N(C)C[C@@H]2Oc3ncc(/C=C/c4ccccc4)cc3C(=O)N([C@H](C)CO)C[C@H]2C)c1	/	/	/	/	2	/
CC12CCC(C/C1=N\N=C1\NC(=O)/C(=C\c3ccc(Cl)cc3)S1)C2(C)C (configuration not stated)	-30	-94*	-1	89*	3	27
O=C(C[C@H]1C/C=C\CC[C@@H](Cc2ccc(F)cc2)C(=O)O[C@@H](c2ccccc2)CNC1=O)N[C@@H](CO)Cc1ccccc1	88*	-9	/	-4	-3	14
Cc1cc(C)c(C#N)c(Sc2nc(C)c([N+](=O)[O-])c(C)c2C#N)n1	98*	-28	/	8	?	/
CC(C)Cn1c(N)c(C(=O)COC(=O)c2cnc(Cl)c(Cl)c2)c(=O)n(C)c1=O	74*	-16	6	8	-25	4
NNC(=O)c1ccncc1	-12	-85*	0	-14	17	12
COc1cc(CN2CC3(CN(C(=O)Nc4cccc(F)c4)C3)c3c(n(C)c4cc(OC)ccc34)[C@H]2CO)cc(OC)c1	/	/	/	/	20	/
CO[C@H]1CN(C)C(=O)c2cc(NC(=O)C3CCCCC3)ccc2OC[C@H](C)N(Cc2nccs2)C[C@@H]1C	/	/	/	/	-6	/
Cc1ccc2c(c1)=N/C(=N\c1[nH]c(O)c3ccccc13)N=2	90*	0	/	37	-96	/
O=C(/C=C/NNC(=O)c1ccccc1)c1ccccc1	-32	1	-6	-10	/	0
O=C(Nc1ncccn1)c1cc([N+](=O)[O-])cc([N+](=O)[O-])c1	7	-12	3	26	11	-24
CC(C)C[C@H](NC(=O)c1nc[nH]c1C(=O)NCCCCCNC(=O)OC(C)(C)C)C(=O)OCc1ccccc1	12	-7	4	-9	-17	12
Cc1nc(NC(=O)CN2CCN(c3ccccc3F)CC2)sc1C(=O)N(C)C	11	1	16*	-1	7	-11
Cc1cccnc1C(NC(=O)C1CCN(CCOc2ccc(Cl)cc2Cl)CC1)c1ccc(Cl)cc1 (configuration not stated)	77*	-19	/	16	1	/
CC(C)Nc1nnc(SCC(=O)Nc2ccc3c(c2)C(=O)c2ccccc2C3=O)s1	87*	-5	-3	-48	-9	/
COc1ccc2nc(NC(=O)c3ccc([N+](=O)[O-])o3)sc2c1	-25	-21	4	66*	-19	0
CN(C)S(=O)(=O)c1cccc(NC(=S)N/N=C/c2cccc(O)c2)c1	9	-5	-2	-5	-11	-48
CC1=C(C(=O)Nc2ccc(C)cc2C)C(c2cccc(Cl)c2)n2nc(C(=O)OC(C)C)nc2N1 (configuration not stated)	40	3	4	-3	1	-9
